Calls of active or inactive are those of the source.
Experiments:
Albumin (Bos taurus) = Albumin (Bos taurus) (UniProt P02769); assay: bovine serum albumin binders on microarray, profiling panel, artefact control for SMM control protein annotation, biochemical, small-molecule microarray, Alexa647 label, 635/667 nm fluorescence (AID 1118); settings: BSA-A647 binding, fluorescence 635 nm, higher = more signal;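 note: score merges 667 nm emission intensity and signal-to-noise per printed compound spot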
Chain of Albumin (Bos taurus) (P02769 whole entry, looked up): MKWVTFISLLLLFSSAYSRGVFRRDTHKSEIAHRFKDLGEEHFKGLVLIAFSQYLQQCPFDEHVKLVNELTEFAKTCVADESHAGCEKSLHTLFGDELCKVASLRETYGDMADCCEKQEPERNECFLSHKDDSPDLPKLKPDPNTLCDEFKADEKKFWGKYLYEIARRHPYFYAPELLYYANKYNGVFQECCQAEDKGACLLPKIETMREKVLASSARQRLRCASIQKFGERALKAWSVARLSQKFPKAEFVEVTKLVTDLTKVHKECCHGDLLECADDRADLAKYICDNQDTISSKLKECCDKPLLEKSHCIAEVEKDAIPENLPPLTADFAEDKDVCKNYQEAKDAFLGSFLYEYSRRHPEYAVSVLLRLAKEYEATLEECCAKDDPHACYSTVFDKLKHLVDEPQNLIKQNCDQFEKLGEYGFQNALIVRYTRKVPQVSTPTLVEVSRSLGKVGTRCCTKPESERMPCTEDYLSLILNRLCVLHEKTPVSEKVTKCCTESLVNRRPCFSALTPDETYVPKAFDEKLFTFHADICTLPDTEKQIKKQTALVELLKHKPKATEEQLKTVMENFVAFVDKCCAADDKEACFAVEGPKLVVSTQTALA

[1] = small-molecule microarray binders of probe aXIP, primary screen, biochemical, NeuroSMM set, 635/667 nm fluorescence (AID 1119); settings: higher = more signal, called active from +8 up or from −8 down;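 note: probe is the protein aXip251-270 applied at 1 µg/mL to compound-printed slides; binding of probe to printed compounds measured as 667 nm fluorescence plus signal to noise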
[2] = small-molecule binders of probe aNOTCH3, primary screen, biochemical, small-molecule microarray, 635/667 nm fluorescence (AID 1120); settings: higher = more signal;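 note: probe is a biotin-tagged antibody raised against NOTCH3 rather than NOTCH3 protein; score merges spot fluorescence near 667 nm with spot signal to noise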
[3] = small-molecule binders of probe aNOTCH2, primary screen, biochemical, small-molecule microarray, 635/667 nm fluorescence (AID 1121); settings: higher = more signal;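 note: score merges feature fluorescence read at 667 nm with its signal to noise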
[4] = target: Carbonic anhydrase 2 (Homo sapiens) (UniProt P00918); assay: CAII small-molecule binders, profiling panel, biochemical, small-molecule microarray, Alexa647-labelled CAII (AID 1122); settings: CAII-A647 binding fluorescence, higher = more signal
[5] = COS7 lysate on small-molecule microarray, probe aHis, 635 nm (AID 1123); settings: COS7 cell lysate, fluorescence, higher = more signal;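 note: z-score combines 667nm fluorescence intensity with signal-to-noise per printed compound spot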
[6] = compound binding in COS7 lysate, probe aLAP1, primary screen, cell lysate, small-molecule microarray (AID 1124); settings: probe aLAP1, fluorescence, higher = more signal;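 note: lysate comes from COS7 cells expressing LAP1 and is applied at 0.3 µg/mL; score merges spot fluorescence near 667 nm with signal-to-noise over triplicate slides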
Sam68 (KHDRBS1) = assay: Sam68 small-molecule binders, primary screen, biochemical, small-molecule microarray, 635 nm fluorescence (AID 1125); settings: small-molecule microarray binding, higher = more signal;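 note: score merges 667 nm channel intensity with signal to noise over triplicate slides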
[7] = test system: Chordin-like protein 2 (CHRDL2); assay: CHRDL2 small-molecule binders, primary screen, biochemical, small-molecule microarray, 635 nm fluorescence (AID 1126); settings: small-molecule microarray binding, fluorescence 635 nm; higher = more signal;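 note: printed compound slides probed with Chrdl2 protein at 4 µg/mL for 1 h at 4 C; score merges 667 nm emission intensity with signal to noise over three replicate slides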
[8] = target: Concanavalin-A (Canavalia ensiformis) (UniProt P02866); assay: ConA small-molecule binders, primary screen, artefact control for SMM control protein annotation, biochemical, small-molecule microarray, Alexa647 label, 635 nm (AID 1127); settings: ConA-A647 binding fluorescence, higher = more signal;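 note: z combines 667 nm emission intensity with signal-to-noise across three replicate slides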
Chain of Concanavalin-A (Canavalia ensiformis) (P02866 whole entry, looked up): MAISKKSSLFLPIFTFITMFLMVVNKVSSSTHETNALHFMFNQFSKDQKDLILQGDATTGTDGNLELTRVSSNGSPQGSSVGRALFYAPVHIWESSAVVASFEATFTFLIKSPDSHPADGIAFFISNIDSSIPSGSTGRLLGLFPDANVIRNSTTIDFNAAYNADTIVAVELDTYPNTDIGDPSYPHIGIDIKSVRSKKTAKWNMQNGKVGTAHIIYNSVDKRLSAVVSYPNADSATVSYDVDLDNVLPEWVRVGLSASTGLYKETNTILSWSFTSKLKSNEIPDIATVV

[9] = anti-His antibody binders, primary screen, artefact control for SMM control protein annotation, biochemical, small-molecule microarray, 635 nm fluorescence (AID 1128); settings: anti-His Alexa647 antibody binding, higher = more signal;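 note: score merges feature fluorescence with signal-to-noise for each printed compound spot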
[10] = test system: Human papillomavirus type 1a E7 protein (residues 1-88); assay: HPV1a E7 small-molecule binders, primary screen, biochemical, small-molecule microarray, residues 1-88, 635 nm (AID 1129); settings: small-molecule microarray binding, fluorescence 635 nm; higher = more signal
[11] = target: Focal adhesion kinase 1 (Homo sapiens) (UniProt Q05397); assay: small-molecule microarray binders of FAK, primary screen, biochemical, 635/667 nm fluorescence, BSA, DTT (AID 1130); settings: PTK2 binding, 635 nm fluorescence, higher = more signal;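 note: composite of spot emission at 667 nm and signal to noise over triplicate slides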
Chain of Focal adhesion kinase 1 (Homo sapiens) (Q05397 whole entry, looked up): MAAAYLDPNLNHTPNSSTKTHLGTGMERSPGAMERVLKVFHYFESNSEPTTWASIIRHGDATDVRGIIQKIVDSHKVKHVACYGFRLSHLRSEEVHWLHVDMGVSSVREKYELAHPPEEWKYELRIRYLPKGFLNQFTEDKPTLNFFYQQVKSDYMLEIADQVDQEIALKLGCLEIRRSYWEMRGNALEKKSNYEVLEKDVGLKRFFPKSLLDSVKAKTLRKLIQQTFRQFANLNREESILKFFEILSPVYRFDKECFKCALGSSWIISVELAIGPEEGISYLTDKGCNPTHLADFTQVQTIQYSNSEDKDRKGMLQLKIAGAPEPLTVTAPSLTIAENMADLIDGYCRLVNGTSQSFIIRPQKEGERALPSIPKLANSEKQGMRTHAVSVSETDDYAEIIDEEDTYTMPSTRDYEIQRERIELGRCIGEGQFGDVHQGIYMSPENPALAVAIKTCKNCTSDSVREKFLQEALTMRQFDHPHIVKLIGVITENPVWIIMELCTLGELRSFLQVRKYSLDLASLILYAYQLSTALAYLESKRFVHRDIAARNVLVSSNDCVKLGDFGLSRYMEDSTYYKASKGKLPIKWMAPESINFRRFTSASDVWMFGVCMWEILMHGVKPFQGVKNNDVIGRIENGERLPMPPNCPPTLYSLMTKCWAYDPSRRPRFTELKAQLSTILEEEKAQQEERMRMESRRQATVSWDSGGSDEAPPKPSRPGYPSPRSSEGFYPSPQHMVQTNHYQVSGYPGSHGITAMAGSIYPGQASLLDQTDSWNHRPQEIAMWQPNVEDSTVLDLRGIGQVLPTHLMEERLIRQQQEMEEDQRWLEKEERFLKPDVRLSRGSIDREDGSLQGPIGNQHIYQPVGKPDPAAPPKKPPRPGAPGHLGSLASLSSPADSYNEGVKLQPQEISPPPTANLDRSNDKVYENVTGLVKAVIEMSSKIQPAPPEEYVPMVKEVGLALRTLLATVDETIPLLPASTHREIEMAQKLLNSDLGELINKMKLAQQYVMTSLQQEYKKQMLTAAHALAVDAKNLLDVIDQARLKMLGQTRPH

[12] = test system: Fibrinogen (Alexa647-labelled); assay: fibrinogen binders on compound microarrays, profiling panel, artefact control for SMM control-protein annotation, biochemical, small-molecule microarray, 635/667 nm fluorescence (AID 1131); settings: fibrinogen-A647 binding fluorescence, higher = more signal;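 note: z-score merges 667 nm fluorescence with per-spot signal-to-noise over triplicate slides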
[13] = target: Follistatin (Homo sapiens) (UniProt P19883); assay: follistatin binders on small-molecule microarrays, primary screen, biochemical, small-molecule microarray, 635/667 nm fluorescence (AID 1132); settings: FST binding, 635 nm fluorescence, higher = more signal
Chain of Follistatin (Homo sapiens) (P19883 whole entry, looked up): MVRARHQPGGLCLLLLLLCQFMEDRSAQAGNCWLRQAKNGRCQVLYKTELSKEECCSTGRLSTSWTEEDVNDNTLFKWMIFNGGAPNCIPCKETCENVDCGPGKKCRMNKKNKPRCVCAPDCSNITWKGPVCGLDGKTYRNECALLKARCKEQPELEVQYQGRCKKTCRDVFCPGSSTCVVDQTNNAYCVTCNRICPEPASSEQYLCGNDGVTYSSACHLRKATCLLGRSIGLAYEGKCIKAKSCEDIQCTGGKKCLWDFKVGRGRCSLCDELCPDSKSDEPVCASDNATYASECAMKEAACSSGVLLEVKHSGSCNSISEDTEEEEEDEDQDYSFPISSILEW

[14] = target: Fibroblast growth factor 2 (Homo sapiens) (UniProt P09038); assay: FGF2 binders on small-molecule microarrays, primary screen, biochemical, small-molecule microarray, 635/667 nm fluorescence (AID 1133); settings: small-molecule microarray binding, FGF2, fluorescence 635/667; higher = more signal
Chain of Fibroblast growth factor 2 (Homo sapiens) (P09038 whole entry, looked up): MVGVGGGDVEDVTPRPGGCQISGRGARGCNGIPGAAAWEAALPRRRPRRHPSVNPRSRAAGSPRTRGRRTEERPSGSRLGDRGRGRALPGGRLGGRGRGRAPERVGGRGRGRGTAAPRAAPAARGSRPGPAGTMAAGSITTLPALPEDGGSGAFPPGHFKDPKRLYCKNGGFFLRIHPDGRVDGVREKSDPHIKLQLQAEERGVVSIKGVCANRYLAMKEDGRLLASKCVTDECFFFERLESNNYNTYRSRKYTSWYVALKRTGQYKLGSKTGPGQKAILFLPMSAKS

[15] = mitochondrial membrane potential change in A549 cells, profiling panel, cell-based, JC-1 fluorescence, basal, 24 h, 100 nL (AID 1138); settings: higher = more signal;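 note: A549 lung adenocarcinoma cells under basal conditions with no added stimulus; test concentration not given here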
Lefty1 = Lefty1 binders on small-molecule microarrays, primary screen, biochemical, small-molecule microarray, 635/667 nm fluorescence (AID 1139); settings: small-molecule microarray binding, fluorescence 635/667; higher = more signal
[16] = test system: wheat germ agglutinin (Triticum aestivum), Alexa647-labelled; assay: wheat germ agglutinin binders on compound microarrays, profiling panel, artefact control for SMM control-protein annotation, biochemical, small-molecule microarray, 635/667 nm fluorescence (AID 1140); settings: WGA-A647 binding, 635 nm fluorescence, higher = more signal;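 note: score merges 667 nm feature emission with signal to noise over triplicate slides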
[17] = target: Luciferin 4-monooxygenase (Photinus pyralis) (UniProt P08659); assay: firefly luciferase enzyme inhibitors, primary screen, biochemical, luminescence, purified enzyme, 2006 set (AID 1141); settings: SteadyGlo luminescence, 30 min, higher = more signal, called active from +8 up or from −8 down;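 note: cell-free assay with purified firefly luciferase at 100 ng per well in PBS; test concentration not given here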
Chain of Luciferin 4-monooxygenase (Photinus pyralis) (P08659 whole entry, looked up): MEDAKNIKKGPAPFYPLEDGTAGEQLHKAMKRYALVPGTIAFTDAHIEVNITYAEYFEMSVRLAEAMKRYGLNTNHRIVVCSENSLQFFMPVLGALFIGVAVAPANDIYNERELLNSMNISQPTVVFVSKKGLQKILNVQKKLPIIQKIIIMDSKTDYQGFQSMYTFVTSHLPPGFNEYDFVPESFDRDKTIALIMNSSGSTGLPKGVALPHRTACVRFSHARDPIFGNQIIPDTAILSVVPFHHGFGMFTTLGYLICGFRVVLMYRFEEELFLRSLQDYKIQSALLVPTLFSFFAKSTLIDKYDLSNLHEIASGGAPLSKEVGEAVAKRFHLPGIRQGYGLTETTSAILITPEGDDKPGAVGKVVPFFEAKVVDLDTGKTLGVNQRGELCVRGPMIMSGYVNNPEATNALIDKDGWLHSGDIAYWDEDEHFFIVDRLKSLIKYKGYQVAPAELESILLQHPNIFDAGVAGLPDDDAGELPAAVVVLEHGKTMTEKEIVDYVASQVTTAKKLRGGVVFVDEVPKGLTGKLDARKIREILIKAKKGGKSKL

| Compound | composite z-score (Albumin (Bos taurus)) | composite Z-score [1] | composite z-score [2] | composite z-score [3] | composite z-score [4] | composite z-score [5] | composite z-score [6] | composite z-score (Sam68 (KHDRBS1)) | composite z-score [7] | composite z-score [8] | composite z-score [9] | composite z-score [10] | composite z-score [11] | composite z-score [12] | composite z-score [13] | composite z-score [14] | z-score [15] | composite z-score (Lefty1) | composite z-score [16] | z-score [17] |
| --- | --- | --- | --- | --- | --- | --- | --- | --- | --- | --- | --- | --- | --- | --- | --- | --- | --- | --- | --- | --- |
| CC(C)c1ccc(NN2C(C(O)c3ccco3)C=CC3C(=O)N(c4ccccc4)C(=O)C32)cc1 (stereo not given) | 0.488 | 0.204 (inactive) | 0.133 | 0.124 | 0.762 | 2.18 | 0.219 | 1.14 | -0.394 | 1.17 | 1.26 | 1.22 | 1.14 | 0.995 | 1.26 | 0.0324 | 0.222 | 0.634 | 1.32 | -1.29 (inactive) |
| CC(=O)n1cc(C(O)C2C=CC3C(=O)N(c4ccccc4)C(=O)C3N2Nc2ccccc2)c2ccccc21 (stereo not given) | 0.408 | 0.197 (inactive) | 0.504 | 0.207 | 0.788 | 1.08 | 0.697 | 0.897 | 0.8 | 0.183 | 0.917 | 0.663 | 0.0901 | 0.735 | 1.36 | -0.379 | -0.282 | -0.137 | 1.27 | 0.252 (inactive) |
| O=C1NC(=O)C2C1C=CC(C(O)c1cc(C(F)(F)F)cc(C(F)(F)F)c1)N2Nc1ccc(Cl)cc1Cl (stereo not given) | 0.839 | 0.809 (inactive) | 0.0833 | -0.0703 | 0.583 | 2.45 | 0.554 | -0.163 | -0.464 | -0.415 | 0.864 | 1.05 | 0.46 | -0.607 | 0.109 | -0.544 | -0.836 | -1.03 | 0.802 | 0.172 (inactive) |
| COc1ccc([Si](C)(C)[C@@H]2[C@@H](CCO)O[C@]3(C(=O)N(Cc4cccc(N5C(=O)c6cccc7cccc5c67)c4)c4ccccc43)[C@H]2C)cc1 | 0.219 | -0.139 (inactive) | -0.0947 | -0.101 | 0.428 | 1.17 | -0.179 | 0.262 | -0.512 | 0.48 | 1.06 | 0.848 | -0.123 | 0.136 | 0.004 | -0.0148 | -0.43 | 0.626 | 0.0034 | -0.508 (inactive) |
| CC1CC/C=C\[C@H]2OC34C=CCN(C(C)C)C(=O)[C@H]3N(CCCCCO)C(=O)[C@@H]4C2C(=O)O1 (stereo not given in full) | -1.51 | -0.362 (inactive) | -0.289 | -0.153 | 0.939 | -0.384 | 0.839 | -0.925 | -1.69 | -0.486 | -1.07 | -1.71 | -0.6 | -1.29 | -0.985 | -1.17 | 1.68 | -1.42 | -0.892 | -1.39 (inactive) |
| [N-]=[N+]=Nc1ccccc1[C@@H]1OC(c2ccc(OCCCO)cc2)=N[C@]1(CCS(=O)(=O)c1ccccc1)C(=O)NCCN1CCOCC1 | 0.734 | 0.131 (inactive) | 0.178 | -0.0267 | 0.485 | 2.71 | 0.21 | 1.29 | -0.22 | 0.478 | 0.903 | 1.28 | -0.018 | 0.962 | 1.14 | -0.29 | -0.377 | 0.393 | 1.04 | -8.81 (active) |
| C[N+](C)(C)CCCC[C@@H]1NC(=O)[C@@H]2C[C@H](C(=O)O)[C@H](c3ccc(O)cc3)N2C1=O | 0.594 | -0.238 (inactive) | -0.223 | -0.0798 | 0.381 | -0.555 | -0.534 | -2.19 | -0.827 | 0.0317 | -0.613 | -1.65 | -0.975 | -1.21 | -0.493 | -0.27 | -0.264 | 0.0501 | 0.213 | -0.516 (inactive) |
| CN1C(=O)C2C=CC(C(O)c3c(F)cccc3Cl)N(Nc3ccccc3)C2C1=O (stereo not given) | 0.956 | -0.263 (inactive) | 0.291 | 0.0177 | 0.396 | 2.84 | 0.73 | 0.895 | 0.298 | 1.18 | -0.0126 | -0.105 | 0.464 | 0.978 | 1.03 | -0.166 | 1.14 | -0.309 | 1.05 | 0.565 (inactive) |
| O=C1NC(=O)C2C1C=CC(C(O)c1ccc(Br)cc1)N2Nc1ccccn1 (stereo not given) | 0.849 | -0.838 (inactive) | 0.327 | 0.176 | 0.822 | 0.991 | 0.74 | 0.0126 | 0.913 | 0.48 | 1.32 | 0.173 | 0.231 | 0.995 | 0.426 | 0.657 | 0.631 | -0.162 | 0.806 | -1.52 (inactive) |
| COc1cc(CO)cc(I)c1O[C@H]1C=C(C(=O)NCCO)C[C@@H](N(CC2CCCCC2)C(=O)c2ccc(C(F)(F)F)cc2)[C@@H]1O | 0.388 | 0.527 (inactive) | -0.0921 | -0.147 | 0.055 | 0.461 | 0.621 | 1.27 | 0.398 | 0.352 | 0.0463 | 0.621 | 0.0469 | 0.367 | 0.578 | 0.12 | 0.53 | 0.784 | 0.193 | -0.795 (inactive) |
| O=C1c2ccccc2[C@](Cc2ccccc2I)(C(=O)NCCN2CCOCC2)[C@H](c2ccc(CO)cc2)N1Cc1ccccc1 | 0.673 | -0.52 (inactive) | 0.533 | -0.0468 | 0.377 | 1.28 | 0.369 | 1.3 | 0.286 | 1.12 | 0.0765 | 1.2 | 0.964 | 0.598 | 1.26 | 0.146 | 0.803 | 0.98 | 0.458 | -0.0588 (inactive) |
